HCV inhibitor: blocks hepatitis C virus | hit rate 3.4% among 340,000 | Potency, µM (series often up to 41.8 µM), most hits filed as inhibitors | Huh7.5.1 HCVcc-Cre infection, luciferase reporter, 44 h | AID 651820
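Seed cells (1,000/well) for 4 h; treat with compound and infect with HCVcc-Cre, moi about 0.5. Incubate 44 h, then detect luciferase activity.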
HCMV antiviral: human cytomegalovirus inhibition; HFF cells, HCMV-luciferase reporter, 72 h; active compounds read low; activity change, negative = inhibition, % at 57.5 µM; hit rate 4.5% among 410,000; AID 1259415; in the data active means activity change below about -60%; inconclusive means no clear call, values can overlap the other calls; inactive means above about -39%
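Screen run at 2 compound doses on HFFs infected with reporter HCMV, MOI 1 PFU/cell. Luciferase activity from cell lysates at 72 h post infection gave inhibition relative to buffer-only and Salinomycin wells.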
AmpC no deterg: blocks E. coli AmpC beta-lactamase in detergent-free assay. P00811. AmpC nitrocefin hydrolysis, absorbance 480 nm, 0.0001% Triton. Potency, µM (titrated, usually from 57.1 µM), usual class: inhibitors. hit rate 0.52% among 330,000; further: nearly all actives have a fitted effect of over 20% in size
Target sequence (P00811 whole entry, looked up): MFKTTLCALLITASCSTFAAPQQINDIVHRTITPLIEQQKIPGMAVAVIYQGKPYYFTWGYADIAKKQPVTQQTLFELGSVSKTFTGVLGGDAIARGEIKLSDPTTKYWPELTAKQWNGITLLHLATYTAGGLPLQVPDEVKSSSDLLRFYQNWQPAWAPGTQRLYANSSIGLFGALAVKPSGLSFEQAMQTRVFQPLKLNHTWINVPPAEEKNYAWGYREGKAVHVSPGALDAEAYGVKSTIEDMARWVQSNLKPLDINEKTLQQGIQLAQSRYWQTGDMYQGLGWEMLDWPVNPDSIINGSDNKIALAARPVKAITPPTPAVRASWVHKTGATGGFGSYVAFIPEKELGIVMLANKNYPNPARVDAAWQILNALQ
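20 mM phosphate pH 7.0 + 0.01% (detergent screen) or 0.0001% Triton X-100; 5.3 nM AmpC reagent; cpd preinc 15 min RT; nitrocefin (800 uM stock) to start; A480 q20 s × 4 min; Activity was normalised to no-enzyme and no-compound control wells.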
AmpC inh detg: AmpC beta-lactamase inhibition with detergent present; hit rate 0.041% among 370,000; P00811; Potency, µM (series often up to 114 µM), most hits filed as inhibitors; AmpC hydrolysis of nitrocefin, absorbance 480 nm, 0.01% Triton; further: nearly all actives have a fitted effect of over 25% in size
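20 mM phosphate pH 7.0 + 0.01% (detergent screen) or 0.0001% Triton X-100; 5.3 nM AmpC reagent; cpd preinc 15 min RT; nitrocefin (800 uM stock) to start; A480 q20 s × 4 min; Activity was normalised to no-enzyme and no-compound control wells.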
FMDV inh: blocks foot and mouth disease virus. FMDV antiviral cell-based qHTS. hit rate 1.2% among 410,000. AID 1159524. Potency, µM (titrated, usually from 57.9 µM), hits mostly inhibitors; calls by dose curve; tested in HEK293T cells; further: read-out not given here; nearly all actives have a fitted effect of over 45% in size
A number is an active result; 0 = inactive; ? = inconclusive; - = no result shown; ! = not active in a repeat; [ ] = another dose, or the depositor's remark. In the library only some 7.3% were active in any assay of this set; here they are far more common. Unless noted, the call rests on the fitted dose curve; in most records, active means well fitted curve in the direction sought with a large enough effect; inconclusive means small, poorly fitted or top-dose-only effect, or another doubt; inactive means no such curve, though single readings can be large; an effect the other way counts as inactive or inconclusive.

SMILES	HCV inhibitor	HCMV antiviral	AmpC no deterg	AmpC inh detg	FMDV inh
CCOC(=O)C(C)N1C(=O)S/C(=C/c2cc(C)n(-c3ccccn3)c2C)C1=O (stereo unspecified)	10µM	0	0	0	0
S=C1NC[C@H](Cc2ccccc2)N1CC1CCN(CCCC2CCCCC2)CC1	-	-105	-	-	-
COc1cc(CCCN2C(=O)C(=O)NC[C@@H]2Cc2ccc(O)cc2)cc(OC)c1OC	0	0	0	0	0
CCOC(=O)NC(=S)Nc1cccc(C)n1	-	-62.5	-	-	0
O=C(NNc1ccc([N+](=O)[O-])cc1)c1ccco1	0	0	0	0	0
COc1ccc(C2(C)C(C#N)C(=O)NC(=O)C2C#N)cc1 (stereo unspecified)	0	0	-	-	0
N#C/C(=N\Nc1ccc(Cl)cc1)C(=O)c1ccccc1	22µM	-99	0	0	?
COC(=O)C1=C(C)NC(=S)NC1c1ccc(OCC(=O)N2CCCCC2)c(OC)c1 (stereo unspecified)	0	-63	0	0	0
CN(CC(=O)Nc1cccc(F)c1)C(=O)c1ccc(N2CCCCCC2)c([N+](=O)[O-])c1	?	?	0	0	0
COc1cccc(NS(=O)(=O)c2cc3c4c(c2)C(C)C(=O)N4CCC3)c1 (stereo unspecified)	-	0	-	0	0
Nc1ccn([C@@H]2O[C@H](CO)[C@@H](O)[C@@H]2O)c(=O)n1	?	-100	0	0	0
Cc1cccc(/C=N/NC(=O)c2cc3c(s2)-c2ccccc2CC3)c1	0	0	0	0	0
Cc1ccc(CNC(=O)c2c3c(nc4ccccc24)C(=O)N(C2CCCCC2)C3)cc1	-	0	-	0	0
CCOc1cccc(/C=N/Nc2ccc(S(=O)(=O)N(CC)CC)cn2)c1O	?	-100	0	?	0
Cc1ccc(N/N=C(/Sc2nnnn2-c2ccccc2)C(=O)c2ccccc2)cc1	0	0	4µM	35µM	0
CCOC(=O)Cc1c(C)nc2c(-c3cccc(Br)c3)c[nH]n2c1=O	?	-93	0	?	0
COc1cc(/C=C2/CCC/C(=C\c3cc(O)c(OC)c(Cl)c3)C2=O)cc(Cl)c1O	11µM	-100	0	0	?
Cc1ccc(C(=O)NC(=S)Nc2ccc3c(c2)OCCO3)c(C)c1	0	0	0	0	0
Cc1c(NC(=O)/C(C#N)=C/c2ccc(-c3ccc(Cl)cc3)o2)c(=O)n(-c2ccccc2)n1C	?	?	0	0	25µM
CC(C)Sc1ncc(Cl)c(C(=O)Nc2nnc(C(C)C)s2)n1	-	0	-	0	0
c1ccc(COc2ccccc2CNC23CC4CC(CC(C4)C2)C3)cc1	?	-97.2	0	0	0
Cc1nn(C)c(C)c1CNC(=O)c1cnn2c1NC(c1ccccc1)CC2C(F)(F)F (stereo unspecified)	0	?	0	0	-
Cc1cc(NC(=O)CSc2nc(-c3ccc(Cl)cc3)cs2)no1	?	0	0	0	0
CCC(=O)N1CCN(c2ccc(NC(=O)c3ccc4c(c3)OCCO4)cc2)CC1	0	0	0	0	0
CCC(=O)Oc1c(Sc2ccc(C)cc2)c(C)nn1-c1ccccc1	-	0	-	0	?
SMILES	HCV inhibitor	HCMV antiviral	AmpC no deterg	AmpC inh detg	FMDV inh
CC1N(C)c2cc(NC(=O)c3ccco3)c(P(=O)(Nc3ccc([N+](=O)[O-])cc3)N3CCOCC3)cc2C1(C)C (stereo unspecified)	8.9µM	?	0	0	0
CCc1ccc(-n2c(=O)c3ccccc3n(Cc3ccccc3C#N)c2=O)cc1	-	0	-	0	0
CCn1c(NCc2ccco2)nc2c1c(=O)n(C)c(=O)n2C	0	0	0	0	0
Cc1ccc(/C=C2/NC(=O)N(Cc3ccc(Br)cc3)C2=O)o1	0	0	2.5µM	0	0
COc1ccc(-c2ccc(C(=O)NCc3ccc(F)c(F)c3)c3occc23)c(C)c1	-	?	-	-	0
C[C@@H]1CN([C@@H](C)CO)C(=O)CCCn2nncc2CO[C@H]1CN(C)S(=O)(=O)c1ccccc1C#N	-	0	-	-	0
CCc1ccccc1NC(=O)c1ccc(Cn2nc(N3CCN(c4ccccc4)CC3)ccc2=O)o1	-	-74.5	-	0	?
Cc1ccc(NC(=O)NCC2CCN(Cc3cccc(Cl)c3)CC2)cc1Cl	0	-92!	0	0	?
Cc1nn(C)c(C)c1/C=C(/C(=O)C(C)(C)C)n1cncn1	0	-98.4	0	0	0
CC1=C(C(=O)Nc2cc(Cl)ccc2C)C(c2sccc2C)n2ncnc2N1 (stereo unspecified)	-	0	-	0	0
Cc1nn(-c2ccc(F)cc2)c2sc(C(=O)N3CCCCCC3)cc12	14.1µM	0	0	0	0
O=C(Nc1ccccc1)OC[C@@H]1C=CS(=O)(=O)N1Cc1ccc(Br)cc1	-	-101	-	-	0
Cc1cccc(C)c1NC(=O)c1ccc(-c2cc(F)ccc2F)o1	-	0	-	-	0
COc1cc(C(=O)Nc2ccc3c(c2)ncn3C(C)(C)C)cc(OC)c1OC	13µM	0	0	?	0
COc1cc(/C=C(/C#N)c2nc3ccccc3c(=O)[nH]2)ccc1O	0	0	28.2µM	0	0
Cc1nn(Cc2ccc(C(=O)Nc3ccccc3F)cc2)c(C)c1Cl	0	-61.8	0	0	0
Cc1cccc(-c2noc(-c3ccc4c(c3)OCO4)n2)c1	0	0	0	0	0
C[C@@H]1CN([C@@H](C)CO)C(=O)c2ccccc2-c2ccccc2CO[C@@H]1CN(C)Cc1ccc(Cl)c(Cl)c1	-	0	-	-	-
C/C(=N/Nc1ccc([N+](=O)[O-])cc1)c1ccc(C)cc1C	?	-63.0	0	0	0
Cc1cccc(C)c1OCCn1c(C2CC(=O)N(Cc3ccc(F)cc3)C2)nc2ccccc21 (stereo unspecified)	-	0	-	0	?
COC(=O)c1cc2sccc2n1Cc1nc(-c2cccc(Cl)c2)oc1C	0	-65!	0	0	?
CC(=O)Nc1ccc(S(=O)(=O)N(C)CC(=O)OCC(=O)c2ccc3c(c2)NC(=O)CO3)cc1	0	0	0	0	0
CCOC(=O)c1cccc(NC(=O)c2ccc(NC(=O)c3ccco3)cc2)c1	?	-64.4	0	0	?
CC(C)S(=O)(=O)c1csc(NC(=O)Nc2cccc([N+](=O)[O-])c2)c1Cl	25.1µM	0	0	0	?
Cc1cccc2c(N3CCCC3)nc(CNS(=O)(=O)c3ccccc3Cl)nc12	-	-	-	-	0
SMILES	HCV inhibitor	HCMV antiviral	AmpC no deterg	AmpC inh detg	FMDV inh
Cc1ccccc1C(=O)NC(C)C(c1cccs1)N1CCOCC1 (stereo unspecified)	0	0	2.8µM	?	0
COc1ccc(Nc2cc(C)nc3nc(C)nn23)cc1Cl	0	0	0	?	?
Cc1cc(NS(=O)(=O)c2ccc(NC(=O)c3ccc([N+](=O)[O-])s3)cc2)nc(C)n1	?	-97	0	-	0
CC(C)CCNC(=O)c1cccc(S(=O)(=O)N2CCc3ccccc32)c1	?	0	0	0	0
Cc1ccc(CNC(=O)CN2CCN(Cc3ccc(F)cc3Cl)C2=O)cc1	-	0	-	0	0
CCCCOc1ccc(-c2cc3c(=O)n(CC(=O)Nc4ccc(Cl)cc4Cl)ccn3n2)cc1	-	0	-	0	0
COc1ccc(-n2c(SCC(=O)Nc3cc(C)on3)nc3c([nH]c4ccccc43)c2=O)cc1OC	-	0	0	?	0

From PubChem BioAssay
